Where “and” joins values, the source holds several entries; their conditions need not be identical. Equal entries are not always repeated. Inconclusive results are not listed. Calls of active or inactive are those of the source. Unless noted, calls follow the shape of the dose curve; as a rule, active = well fitted curve in the direction sought with a large enough effect; inconclusive = small, poorly fitted or top-dose-only effect, or another doubt; inactive = no such curve, though single readings can be large; an effect the other way counts as inactive or inconclusive.
Assays:
[1] = AP1 Signaling Pathway (AID 357; active = well fitted curve in either direction with a large enough effect, not every such curve was filed as active;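 also: ME-180 reporter cells stimulated with EGF at its EC50 level; % is scaled to controls: 0 for no effect and ±100 for the full control effect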); details: ME-180 AP-1-bla reporter, EGF-induced, beta-lactamase ratio, 5 h; at 38 µM (top of the series)
How it was run: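 Beta-lactamase reporter under AP-1 response element, ME-180 background. Stimulus: EC50 EGF. Compound exposure 5 h, 37 °C. Detection: CCF4, 2.5 h RT, 460/530 nm. Values: AC50 from titration.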

[2] = target: Cytochrome P450 1A2 (Homo sapiens) (UniProt P05177); experiment: p450-cyp1a2 (AID 410; calls by dose curve;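 also: -100% = full effect of reference inhibitor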)
How it was run: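 Luminescent readout of luciferin formed from Luciferin-ME by human CYP1A2; data normalized against complete inhibition by 57 uM furafylline. Enzyme 20nM, substrate 100uM at Km, 100mM KPO4 buffer, 60 min reaction at room temperature.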

[3] = NFAT Signaling Pathway (AID 444; active = well fitted curve in either direction with a large enough effect, not every such curve was filed as active;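 also: carbachol stimulus at about its EC50 of 1 µM final; % is scaled to controls: 0 for no effect and ±100 for the full control effect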); details: Jurkat NFAT-bla M1, carbachol, beta-lactamase ratio, 5 h; at 38 µM (top of the series)
How it was run: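 Read-out: CCF4 FRET ratio (460 nm/530 nm) after 1 h RT dye loading, used for %activity and AC50 from titration series. Cells: Jurkat NFAT-β-lactamase/M1 line, treated with compound plus 1 uM carbachol for 5 h, 37 °C.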

[4] = Stat Signaling Pathway (AID 446; active = well fitted curve in either direction with a large enough effect, not every such curve was filed as active;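 also: ME-180 cervical cancer cells given 40 pM IL-6 alongside compound; SIE-controlled beta-lactamase reporter measured as 460/530 nm FRET emission ratio; % is scaled to controls: 0 for no effect and ±100 for the full control effect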); details: ME-180 SIE beta-lactamase reporter, IL-6 stimulated, 5 h; at 38 µM (top of the series)
How it was run: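 Screening format detects activators and inhibitors alike: ME-180 SIE-bla cells stimulated at 40 pM IL-6 for 5 hrs with compound, then dual-emission beta-lactamase read at 405 nm excitation.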

[5] = target: Glucocorticoid receptor (Homo sapiens) (UniProt P04150); experiment: GR-EFC Redistribution (AID 451; calls by dose curve; also: potency is read from the fitted curve at half-maximal effect); details: CHO-K1 GR-EFC translocation, beta-gal luminescence, 2 h
How it was run: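 Translocation of GR-ED fusion to nuclear EA restores b-gal, read by luminescence after 1 h room-temperature detection. Engineered CHO-K1 biosensor cells, 1,000/well, exposed 2 h at 37 C to titrations up to 46 uM final.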

[6] = target: Mitogen-activated protein kinase 10 (Mus musculus) (UniProt Q61831); experiment: JNK3 AlphaScreen Assay (AID 530; active = well fitted curve in either direction with a large enough effect, not every such curve was filed as active;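 also: kinase came from lysate of stimulated human HepG2 cells; signal reports phosphorylation of biotinylated GST-cJun 1-79 at Ser73 with 10 µM ATP; % is scaled to controls: 0 for no effect and ±100 for the full control effect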)
How it was run: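 Compound titrations were preincubated 15 minutes at room temperature with substrate, antibody and pre-activated JNK3-containing HepG2 lysate. Reactions were started with 10 uM ATP and stopped with EDTA-containing bead buffer for AlphaScreen detection.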

[7] = target: 3',5'-cyclic-AMP phosphodiesterase 4B (Homo sapiens) (UniProt Q07343); experiment: qHTS Assay for Inhibitors of PDE-IV (AID 607; active = well fitted activation curve with a large enough effect in the main read-out, with a control signal flat, not every such curve was filed as active; also: % of control where 0% means no effect)
How it was run: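 The readout is membrane depolarisation from a cAMP-sensing CNG channel, detected with a potential dye at ex 535/em 590. Cells were HEK293-derived (endogenous PDE-IV) at 1000 cells/well, titrated up to 22.9 uM final.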

[8] = target: Guanine nucleotide-binding protein G(i) subunit alpha-1 (Homo sapiens) (UniProt P63096); experiment: qHTS Assay for Inhibitors of RGS12 GoLoco Motif Activity (Green Fluorophore) (AID 879);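 also: 0% = labeled peptide with Gαi1 and full inhibition = labeled peptide alone without protein; negative values mean loss of peptide binding seen as reduced polarization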
How it was run: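 Fluorescence polarization assay: 50 nM Gαi1 with 10 nM FITC-labeled RGS12 GoLoco peptide in 10 mM Tris pH 7.5, 150 mM NaCl, 0.1 mM GDP, 0.05% NP40, 10 min at room temperature with compound.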

[9] = target: Cytochrome P450 2C9 (Homo sapiens) (UniProt P11712); experiment: qHTS Assay for Inhibitors and Substrates of Cytochrome P450 2C9 (AID 883); also: % is scaled to controls: 0 for no effect and ±100 for the full control effect; nearly all actives have a fitted effect of over 60% in size
How it was run: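 Inhibition of CYP2C9 is scored as loss of luminescence, with 57uM sulphaphenazole defining 100% inhibition. Substrate Luciferin-H is used at 100uM, equal to its KM; enzyme at 10nM in 25mM KPO4, 60 min at 37C with NADPH regeneration.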

[10] = target: Cytochrome P450 2D6 (Homo sapiens) (UniProt P10635); experiment: qHTS Assay for Inhibitors and Substrates of Cytochrome P450 2D6 (AID 891);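 also: luciferin methyl ether substrate demethylated by CYP2D6 with NADPH regeneration; % is scaled to controls: 0 for no effect and ±100 for the full control effect; nearly all actives have a fitted effect of over 60% in size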
How it was run: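 Human CYP2D6 (5 nM) with 30 uM Luciferin-ME EGE (at Km) in 100 mM KPO4, compound preincubated 10 min, then NADPH regeneration system for 60 min at room temperature. Luciferin read by luminescence; normalized to 1.43 uM quinidine.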

[11] = target: Cytochrome P450 2C19 (Homo sapiens) (UniProt P33261); experiment: qHTS Assay for Inhibitors and Substrates of Cytochrome P450 2C19 (AID 899); also: % is scaled to controls: 0 for no effect and ±100 for the full control effect; nearly all actives have a fitted effect of over 60% in size
How it was run: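 5nM enzyme + 10uM Luciferin-H EGE (=KM), 50mM KPO4; cpd pin-transferred, 10 min 37C; NADPH regen, 60 min 37C; stopped w/ luciferin detection reagent, 20 min; luminescence. Normalized to 57uM ketoconazole (AC100).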

[12] = Confirmation and Secondary Assay for Modulators of Hemoglobin Beta Chain Splicing at IVS2 654 locus (AID 910);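 also: HeLa cells stably carrying EGFP split by mutant beta-globin IVS2-654 intron; per-well total GFP intensity by laser scanning cytometry after 2-day treatment; % of control where 0% means no effect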
How it was run: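 Readout: per-well total peak green fluorescence (488 nm ex, 500–520 nm em) from objects 5–250 µm, reflecting correct splicing of an EGFP-654 reporter. Compounds were applied for 2 days at 37 °C to overnight-plated HeLa EGFP-654 cells; controls were DMSO and 500 nM IVS2-654 PNA.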

[13] = Confirmation and Secondary Assay for Modulators of Hemoglobin Beta Chain Splicing at IVS2 705 locus (AID 930);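 also: HeLa cells stably expressing the EGFP-705 splicing reporter; % of control where 0% means no effect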
How it was run: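 HeLa cells stably carrying EGFP interrupted by mutant beta-globin IVS2-705 intron (CMV-driven) were seeded at 500 cells/well, treated next day with compound for 2 days at 37C; corrected splicing restores EGFP, read as total peak GFP intensity per well.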

[14] = target: Muscarinic acetylcholine receptor M1 (Rattus norvegicus) (UniProt P08482); experiment: qHTS Assay for Antagonists of Acetylcholine Muscarinic M1 Receptor: Measurement of IP-One Response (AID 944); also: nearly all actives have a fitted effect of over 75% in size
How it was run: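 M1-CHO (rat), 2000 cells/well, overnight recovery; cpd 10 min; carbachol EC80 (200 nM), 30 min, HEPES buffer + 50 mM LiCl pH 7.4; IP-One HTRF, Ex 337, Em 620/665 nm.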

[15] = target: Pyruvate kinase (Leishmania mexicana) (UniProt Q27686); experiment: qHTS Validation Assay for Inhibitors of Leishmania Mexicana Pyruvate Kinase (AID 945);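 also: 0% = DMSO only neutral control wells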
How it was run: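 LmPYK E451W 0.2 nM; 0.5 mM PEP, 0.1 mM ADP, 7 mM MgCl2, 50 mM KCl, imidazole pH 7.2, 0.01% Tween 20, 0.05% BSA; 1 h RT; PKLight luminescence; DMSO-normalized.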

[16] = target: Pyruvate kinase PKM (Homo sapiens) (UniProt P14618); experiment: qHTS Assay for Activators of Human Muscle Pyruvate Kinase (AID 954; active = well fitted curve in the direction sought with a large enough effect, not every such curve was filed as active;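 also: 0% = uninhibited enzyme and -100% = no enzyme or full thiadiazolimine inhibition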)
How it was run: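 Reaction: 0.1 nM purified PKM2 with 0.5 mM phosphoenolpyruvate and 0.1 mM ADP, room temperature, 1 h. Readout: luciferase-based ATP luminescence after stop reagent. Activators judged against a 0.3 nM enzyme column.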

[17] = target: Alpha-galactosidase A (Homo sapiens) (UniProt P06280); experiment: Counterscreen for Glucocerebrosidase Inhibitors: qHTS Assay for Human alpha-Galactosidase at pH 4.5 (AID 992); also: 0% is about no effect
How it was run: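 Concentration-response curves (0.7 nM to 77 uM final) were modeled with the Hill equation to give AC50. Reactions: 2 nM enzyme, 80 uM fluorogenic alpha-galactoside, pH 4.5 citric acid buffer, 20 min, room temperature.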

[18] = target: alpha-glucosidase (Oryza sativa, rice) (UniProt Q653V4); experiment: Counterscreen for Glucocerebrosidase Inhibitors: qHTS Assay for Rice alpha-Glucosidase at pH 5.0 (AID 997);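 also: 0% = full activity with enzyme and -100% = basal without enzyme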
How it was run: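 Rice alpha-glucosidase (4 nM final) with 400 uM 4-methylumbelliferyl-alpha-D-glucopyranoside in citrate buffer pH 5.0, 20 min at room temperature, stopped at pH 10; fluorescence 365/440 nm, compounds 0.7 nM–77 uM, AC50 from Hill fits.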

[19] = Validation of Assay for Modulators of Lamin A Splicing (AID 1459; active = well fitted curve in the direction sought with a large enough effect in the signal ratio; the % refers to the signal ratio;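 also: cells exposed to compound for two days before reading; 0% is about no effect; ratio rise marks activators and ratio drop marks inhibitors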)
How it was run: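 Splicing correction read as GFP (500-530 nm) over DsRed2 (575-640 nm) object intensity after 48 h compound exposure of reporter HeLa S3 clones (600 cells/well, 2% FBS medium); ancitabine and cycloheximide titrations, 0.5% DMSO as vehicle.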

[20] = qHTS Assay for Lipid Storage Modulators (AID 1519; calls by dose curve); details: Drosophila S3 cells, BODIPY lipid droplet/cell ratio, laser cytometry, cells loaded with oleic acid
How it was run: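 Cells seeded at 5,000 per well were treated with compounds over a concentration series and loaded with oleic acid (400 uM, as added). Lipid droplet fluorescence (488 nm excitation, 500-530 nm channel) was read by laser-scanning cytometry and normalized to 20 uM Triacsin C.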

[21] = target: DNA repair nuclease/redox regulator APEX1 (Homo sapiens) (UniProt P27695); experiment: qHTS Validation Assay for Inhibitors of the Human Apurinic/apyrimidinic Endonuclease 1 (APE1) (AID 1705)
How it was run: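 Activity read as rising fluorescence (598 nm emission, 525 nm excitation) from incision of a TAMRA/BHQ-2 duplex carrying a THF abasic site (50 nM). Compound and enzyme sat 15 min at RT before substrate start; signal change between first and third 60-s reads.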

Chain of Glucocorticoid receptor (Homo sapiens) (P04150 whole entry, looked up, the tested form may be a part): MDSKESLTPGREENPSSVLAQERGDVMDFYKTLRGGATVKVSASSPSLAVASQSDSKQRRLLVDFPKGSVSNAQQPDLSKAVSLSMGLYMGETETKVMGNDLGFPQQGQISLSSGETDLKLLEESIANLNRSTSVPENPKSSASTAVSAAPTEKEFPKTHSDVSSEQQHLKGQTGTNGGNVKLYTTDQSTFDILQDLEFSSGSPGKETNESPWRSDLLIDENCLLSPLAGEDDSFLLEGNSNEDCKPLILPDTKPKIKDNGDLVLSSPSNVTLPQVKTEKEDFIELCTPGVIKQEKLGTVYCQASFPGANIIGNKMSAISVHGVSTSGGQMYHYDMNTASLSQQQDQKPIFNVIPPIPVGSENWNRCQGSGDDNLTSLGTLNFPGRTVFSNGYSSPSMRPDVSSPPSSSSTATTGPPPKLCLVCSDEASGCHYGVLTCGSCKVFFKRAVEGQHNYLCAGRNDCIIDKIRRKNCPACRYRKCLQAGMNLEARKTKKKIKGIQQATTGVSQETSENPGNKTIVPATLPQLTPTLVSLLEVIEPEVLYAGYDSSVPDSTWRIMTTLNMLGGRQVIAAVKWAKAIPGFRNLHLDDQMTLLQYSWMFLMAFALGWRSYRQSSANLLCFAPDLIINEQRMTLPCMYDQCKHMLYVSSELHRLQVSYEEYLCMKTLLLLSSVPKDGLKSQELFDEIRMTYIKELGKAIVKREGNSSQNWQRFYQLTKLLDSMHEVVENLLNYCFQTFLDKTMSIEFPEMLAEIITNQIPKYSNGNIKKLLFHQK
Chain of 3',5'-cyclic-AMP phosphodiesterase 4B (Homo sapiens) (Q07343 whole entry, looked up): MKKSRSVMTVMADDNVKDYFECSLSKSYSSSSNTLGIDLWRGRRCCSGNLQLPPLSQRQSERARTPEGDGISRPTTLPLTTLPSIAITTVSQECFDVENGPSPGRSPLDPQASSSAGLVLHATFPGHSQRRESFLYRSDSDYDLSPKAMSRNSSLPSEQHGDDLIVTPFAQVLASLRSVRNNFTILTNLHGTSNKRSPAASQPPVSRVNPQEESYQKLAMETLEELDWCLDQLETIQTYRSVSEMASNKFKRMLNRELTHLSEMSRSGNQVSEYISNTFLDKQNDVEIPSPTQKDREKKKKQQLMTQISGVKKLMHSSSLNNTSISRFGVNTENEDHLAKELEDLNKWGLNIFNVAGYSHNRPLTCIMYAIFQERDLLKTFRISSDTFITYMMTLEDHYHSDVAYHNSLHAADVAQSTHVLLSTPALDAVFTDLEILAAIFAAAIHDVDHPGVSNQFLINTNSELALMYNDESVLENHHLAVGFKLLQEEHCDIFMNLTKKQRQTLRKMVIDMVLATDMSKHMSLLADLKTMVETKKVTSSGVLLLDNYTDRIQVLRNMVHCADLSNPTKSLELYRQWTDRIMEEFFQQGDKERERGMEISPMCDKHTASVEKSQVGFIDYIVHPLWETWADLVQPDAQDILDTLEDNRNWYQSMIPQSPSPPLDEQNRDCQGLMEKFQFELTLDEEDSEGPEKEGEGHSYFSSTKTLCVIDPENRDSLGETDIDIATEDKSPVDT
Chain of Cytochrome P450 2C9 (Homo sapiens) (P11712 whole entry, looked up): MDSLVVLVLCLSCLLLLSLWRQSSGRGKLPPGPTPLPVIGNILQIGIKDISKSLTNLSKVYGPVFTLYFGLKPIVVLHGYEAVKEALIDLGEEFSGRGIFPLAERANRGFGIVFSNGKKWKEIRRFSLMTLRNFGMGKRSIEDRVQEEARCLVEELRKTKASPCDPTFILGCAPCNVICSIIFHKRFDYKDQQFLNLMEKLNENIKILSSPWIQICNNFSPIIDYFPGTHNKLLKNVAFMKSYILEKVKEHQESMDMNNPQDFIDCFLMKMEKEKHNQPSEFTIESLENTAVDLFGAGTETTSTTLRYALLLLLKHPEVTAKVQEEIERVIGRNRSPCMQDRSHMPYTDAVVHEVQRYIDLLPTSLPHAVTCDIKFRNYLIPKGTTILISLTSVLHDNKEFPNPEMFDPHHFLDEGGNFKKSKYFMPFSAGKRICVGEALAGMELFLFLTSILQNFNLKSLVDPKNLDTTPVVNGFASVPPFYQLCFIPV
Chain of Cytochrome P450 1A2 (Homo sapiens) (P05177 whole entry, looked up): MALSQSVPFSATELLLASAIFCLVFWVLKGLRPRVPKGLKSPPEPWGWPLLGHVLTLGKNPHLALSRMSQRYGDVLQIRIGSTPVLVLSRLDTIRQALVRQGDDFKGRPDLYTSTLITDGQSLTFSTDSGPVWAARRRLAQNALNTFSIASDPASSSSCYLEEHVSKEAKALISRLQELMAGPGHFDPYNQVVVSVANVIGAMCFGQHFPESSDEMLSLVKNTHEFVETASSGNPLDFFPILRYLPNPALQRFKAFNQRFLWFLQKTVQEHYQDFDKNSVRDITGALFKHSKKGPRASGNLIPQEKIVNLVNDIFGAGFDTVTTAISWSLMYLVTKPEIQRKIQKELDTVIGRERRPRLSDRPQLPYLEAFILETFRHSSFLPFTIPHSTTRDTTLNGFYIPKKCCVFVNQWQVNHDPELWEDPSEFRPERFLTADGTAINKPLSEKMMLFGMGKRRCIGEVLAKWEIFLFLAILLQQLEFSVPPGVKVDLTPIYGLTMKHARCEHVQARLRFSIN
Chain of Pyruvate kinase (Leishmania mexicana) (Q27686 2-499 E452W): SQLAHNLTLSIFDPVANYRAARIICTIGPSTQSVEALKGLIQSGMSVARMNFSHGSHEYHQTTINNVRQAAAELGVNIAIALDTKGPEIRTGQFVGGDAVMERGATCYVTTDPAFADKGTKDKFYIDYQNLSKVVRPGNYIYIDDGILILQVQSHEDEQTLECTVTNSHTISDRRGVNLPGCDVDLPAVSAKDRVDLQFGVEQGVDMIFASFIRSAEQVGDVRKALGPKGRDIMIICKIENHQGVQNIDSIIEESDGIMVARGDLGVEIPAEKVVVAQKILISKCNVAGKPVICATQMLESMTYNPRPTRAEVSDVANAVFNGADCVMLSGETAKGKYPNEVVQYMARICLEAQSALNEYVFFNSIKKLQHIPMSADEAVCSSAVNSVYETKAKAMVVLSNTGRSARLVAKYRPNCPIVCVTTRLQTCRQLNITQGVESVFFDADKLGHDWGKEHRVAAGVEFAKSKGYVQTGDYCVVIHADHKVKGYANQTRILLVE
Chain of Alpha-galactosidase A (Homo sapiens) (P06280 whole entry, looked up): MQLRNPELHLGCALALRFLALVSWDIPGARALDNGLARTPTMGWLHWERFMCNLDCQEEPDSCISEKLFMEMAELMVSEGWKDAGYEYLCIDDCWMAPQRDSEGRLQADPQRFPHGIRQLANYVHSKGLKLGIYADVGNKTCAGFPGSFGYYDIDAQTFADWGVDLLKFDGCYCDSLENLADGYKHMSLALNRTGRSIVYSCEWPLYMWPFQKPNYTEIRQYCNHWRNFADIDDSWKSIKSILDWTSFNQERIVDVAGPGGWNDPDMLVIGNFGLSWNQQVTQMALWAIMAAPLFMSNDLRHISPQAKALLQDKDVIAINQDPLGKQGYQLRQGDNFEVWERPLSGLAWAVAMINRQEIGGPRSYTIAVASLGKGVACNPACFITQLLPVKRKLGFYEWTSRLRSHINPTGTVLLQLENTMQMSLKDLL
Chain of DNA repair nuclease/redox regulator APEX1 (Homo sapiens) (P27695 whole entry, looked up): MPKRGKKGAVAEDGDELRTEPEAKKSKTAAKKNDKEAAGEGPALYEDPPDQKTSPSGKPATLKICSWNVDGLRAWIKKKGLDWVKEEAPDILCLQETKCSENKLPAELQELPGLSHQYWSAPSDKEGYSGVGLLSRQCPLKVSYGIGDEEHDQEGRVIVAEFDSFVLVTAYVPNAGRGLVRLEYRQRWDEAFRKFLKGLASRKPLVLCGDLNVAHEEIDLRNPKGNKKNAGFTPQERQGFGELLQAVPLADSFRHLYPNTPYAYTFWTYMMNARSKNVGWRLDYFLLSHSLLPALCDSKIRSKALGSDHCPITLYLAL
Chain of Guanine nucleotide-binding protein G(i) subunit alpha-1 (Homo sapiens) (P63096 whole entry, looked up): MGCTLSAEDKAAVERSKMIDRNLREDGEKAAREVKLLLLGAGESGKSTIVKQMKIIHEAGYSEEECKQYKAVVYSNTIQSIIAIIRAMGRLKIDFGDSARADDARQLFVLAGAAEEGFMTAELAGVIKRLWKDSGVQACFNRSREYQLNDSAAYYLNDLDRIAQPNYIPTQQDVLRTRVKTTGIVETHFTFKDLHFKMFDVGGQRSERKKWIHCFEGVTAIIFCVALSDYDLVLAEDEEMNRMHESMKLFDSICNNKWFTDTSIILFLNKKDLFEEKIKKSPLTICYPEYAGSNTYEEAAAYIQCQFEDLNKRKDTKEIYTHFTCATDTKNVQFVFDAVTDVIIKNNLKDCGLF
Chain of Pyruvate kinase PKM (Homo sapiens) (P14618 whole entry, looked up): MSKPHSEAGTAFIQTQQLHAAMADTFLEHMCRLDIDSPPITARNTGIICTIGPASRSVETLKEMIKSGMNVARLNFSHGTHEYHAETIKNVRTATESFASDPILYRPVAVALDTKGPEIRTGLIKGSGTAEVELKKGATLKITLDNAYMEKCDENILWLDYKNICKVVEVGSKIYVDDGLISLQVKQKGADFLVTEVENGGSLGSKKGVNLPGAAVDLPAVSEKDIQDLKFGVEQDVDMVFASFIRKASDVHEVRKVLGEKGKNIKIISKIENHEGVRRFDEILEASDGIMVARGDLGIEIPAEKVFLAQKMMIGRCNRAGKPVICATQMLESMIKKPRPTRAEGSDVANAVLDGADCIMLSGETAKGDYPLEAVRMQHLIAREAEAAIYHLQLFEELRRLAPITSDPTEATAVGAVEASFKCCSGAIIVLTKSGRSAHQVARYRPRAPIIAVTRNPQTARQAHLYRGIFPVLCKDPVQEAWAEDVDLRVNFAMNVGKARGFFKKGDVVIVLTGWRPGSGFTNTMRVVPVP

O=C(O)c1cc(=O)c2ccc(Cl)cc2[nH]1
22.6% and 6.02%: max response ([20]; measured here: lipid channel max response)
inactive: activity change, negative = inhibition [1] -5.86% | Potency [2] | activity change, negative = inhibition [3] 3.07% | activity, negative = inhibition [4] 42.7% | Potency [5] > 46 µM | Potency [6] | Potency [7] | outcome [8] | Potency [9] | Potency [10] | Potency [11] | outcome [12] | outcome [13] | Potency [14] | Potency [15] | outcome [16] | outcome [17] | outcome [18] | outcome [19] | activity change, negative = inhibition ([20]; at 57.5 µM (top of the series)) 4.77% and 6.7% | Potency [21]
15.1% and -2.23%: max response ([20]; measured here: cell count channel max response)

— PubChem BioAssay (NCATS)
